Test results reported in PubChem BioAssay (Tox21).
Several values for one entry are separate records, joined by “and”; a condition that tells them apart may be missing. Equal entries are not always repeated. Inconclusive results are not listed. A structure can be active in one record and inactive in another. Activity calls are given as the source filed them. The call rests on the fitted dose curve; in most records, active means well fitted curve in the direction sought with a large enough effect in the repeat runs; inconclusive means weak or mixed curves; inactive means no such curve, though single readings can be large; an effect the other way counts as inactive or inconclusive.

What was measured:
[1] = Caspase-3/7 induction in HepG2 cells by small molecules, qHTS assay (AID 1346978); further: nearly all actives have a fitted effect of over 15% in size; further: potency means the concentration at half of the fitted maximal effect
Method in brief: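 Caspase-3/7 induction was measured by Caspase-Glo 3/7 luminescence (30 min, room temperature) after a 17 hr compound exposure of wild-type HepG2 cells seeded at 2,000 per well and pre-incubated 5 hr.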

[2] = Caspase-3/7 induction in CHO-K1 cells by small molecules, qHTS cell viability counter screen (AID 1346979); further: nearly all actives have a fitted effect of over 35% in size; further: potency means the concentration at half of the fitted maximal effect
Method in brief: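 Cytotoxicity counter screen run in parallel with the caspase-3/7 assay: CHO-K1 cells, 16hr compound treatment at 37C, then CellTiter-Fluor for 1hr before fluorescence reading.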

[3] = Caspase-3/7 induction in CHO-K1 cells by small molecules, qHTS assay (AID 1346980); further: nearly all actives have a fitted effect of over 15% in size
Method in brief: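 Luminescent Caspase-Glo 3/7 read (30min, room temperature) quantified apoptosis induction. Cells were wild-type CHO-K1, treated with compound for 17hr at 37 C and 5% CO2.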

[4] = Caspase-3/7 induction in HepG2 cells by small molecules, qHTS cell viability counter screen (AID 1346981); further: nearly all actives have a fitted effect of over 30% in size; further: potency means the concentration at half of the fitted maximal effect; on activity change, negative = cytotoxicity: series mostly up to about 92 µM
Method in brief: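 Wild-type HepG2 cells (2,000/well) were allowed to settle for 5 hr at 37 C, 5% CO2, then dosed with compounds in DMSO by pin transfer. After 16 hr at 37 C, CellTiter-Fluor was added and fluorescence read 1 hr later.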

[5] = molecular target: Nuclear receptor subfamily 1 group I member 2 (Homo sapiens) (UniProt O75469); experiment: Human pregnane X receptor (PXR) small molecule agonists, qHTS assay (AID 1346982); further: nearly all actives have a fitted effect of over 35% in size; further: potency means the concentration at half of the fitted maximal effect
Sequence of Nuclear receptor subfamily 1 group I member 2 (Homo sapiens) (O75469 whole entry, looked up): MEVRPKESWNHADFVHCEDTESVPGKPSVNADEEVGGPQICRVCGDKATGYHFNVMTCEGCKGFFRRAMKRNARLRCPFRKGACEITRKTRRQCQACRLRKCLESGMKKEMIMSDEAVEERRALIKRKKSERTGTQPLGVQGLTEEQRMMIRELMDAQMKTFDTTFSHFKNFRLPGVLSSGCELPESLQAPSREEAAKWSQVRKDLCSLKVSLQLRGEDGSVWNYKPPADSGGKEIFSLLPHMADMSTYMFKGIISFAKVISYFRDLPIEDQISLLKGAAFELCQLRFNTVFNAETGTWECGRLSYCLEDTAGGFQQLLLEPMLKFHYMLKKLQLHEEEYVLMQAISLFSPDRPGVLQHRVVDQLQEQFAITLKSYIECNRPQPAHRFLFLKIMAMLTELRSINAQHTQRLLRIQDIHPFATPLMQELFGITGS
Method in brief: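 PXR-Luc HepG2 cells (CYP3A4 promoter-driven luciferase) were seeded in medium with 5% charcoal-stripped FBS, left 5 hr at 37 C, then exposed to compounds in DMSO for 24 hr. Luminescence was read after ONE-Glo addition.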

[6] = molecular target: Nuclear receptor subfamily 1 group I member 2 (Rattus norvegicus) (UniProt Q9R1A7); experiment: Rat pregnane X receptor (rPXR) activation by small molecules, qHTS assay (AID 1346983); conditions: rPXR luciferase reporter cells, One-Glo luminescence, 24 h; max activation: stronger effect = higher value; further: nearly all actives have a fitted effect of over 20% in size
Sequence of Nuclear receptor subfamily 1 group I member 2 (Rattus norvegicus) (Q9R1A7 whole entry, looked up): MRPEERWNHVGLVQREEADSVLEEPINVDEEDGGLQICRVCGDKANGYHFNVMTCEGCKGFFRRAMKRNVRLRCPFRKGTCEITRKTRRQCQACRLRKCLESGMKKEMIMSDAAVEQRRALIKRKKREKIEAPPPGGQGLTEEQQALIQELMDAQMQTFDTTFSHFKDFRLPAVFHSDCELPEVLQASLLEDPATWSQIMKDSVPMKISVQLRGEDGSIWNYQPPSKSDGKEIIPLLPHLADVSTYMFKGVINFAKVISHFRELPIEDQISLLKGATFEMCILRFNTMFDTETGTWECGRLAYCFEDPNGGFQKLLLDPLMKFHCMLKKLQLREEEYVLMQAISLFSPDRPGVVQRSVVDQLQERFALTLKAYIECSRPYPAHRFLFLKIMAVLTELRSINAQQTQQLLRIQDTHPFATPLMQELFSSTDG
Method in brief: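 Luminescent readout (One-Glo luciferase, 30 min room temperature) followed 24 hr compound treatment at 37 C of rPXR cells plated 2,000 per well and preincubated 5hr; qHTS format with compounds delivered in DMSO.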

[7] = molecular target: Nuclear receptor subfamily 1 group I member 2 (Homo sapiens) (UniProt O75469); experiment: CYP3A4 induction through human pregnane X receptor (PXR) by small molecules, qHTS assay (AID 1346984); further: nearly all actives have a fitted effect of over 40% in size
Method in brief: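 DPX-2 cells (HepG2 co-transfected with PXR and CYP3A4 promoter-luciferase) treated with compounds 24 h at 37C; luciferin-IPA CYP3A4 substrate 3uM final added for 3 h, then One-Glo; luminescence read. qHTS format.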

[8] = molecular target: Nuclear receptor subfamily 1 group I member 2 (Homo sapiens) (UniProt O75469); experiment: Human pregnane X receptor (PXR) activation by small molecules, qHTS assay (AID 1346985); further: nearly all actives have a fitted effect of over 40% in size
Method in brief: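 DPX-2 cells (HepG2 co-transfected with a PXR response element and a CYP3A4-promoter luciferase construct) were seeded at 2,000 per well, rested 5 hr at 37C, then exposed to DMSO-dissolved compounds for 24 hr. Activation was read as luciferase luminescence.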

[9] = molecular target: Cytochrome P450 2D6 (Homo sapiens) (UniProt P10635); experiment: Cytochrome P450 Family 2 Subfamily D Member 6 (CYP2D6) small molecule antagonists: luciferase reporter qHTS assay (AID 1671196); further: nearly all actives have a fitted effect of over 50% in size; further: potency means the concentration at half of the fitted maximal effect
Sequence of Cytochrome P450 2D6 (Homo sapiens) (P10635 whole entry, looked up): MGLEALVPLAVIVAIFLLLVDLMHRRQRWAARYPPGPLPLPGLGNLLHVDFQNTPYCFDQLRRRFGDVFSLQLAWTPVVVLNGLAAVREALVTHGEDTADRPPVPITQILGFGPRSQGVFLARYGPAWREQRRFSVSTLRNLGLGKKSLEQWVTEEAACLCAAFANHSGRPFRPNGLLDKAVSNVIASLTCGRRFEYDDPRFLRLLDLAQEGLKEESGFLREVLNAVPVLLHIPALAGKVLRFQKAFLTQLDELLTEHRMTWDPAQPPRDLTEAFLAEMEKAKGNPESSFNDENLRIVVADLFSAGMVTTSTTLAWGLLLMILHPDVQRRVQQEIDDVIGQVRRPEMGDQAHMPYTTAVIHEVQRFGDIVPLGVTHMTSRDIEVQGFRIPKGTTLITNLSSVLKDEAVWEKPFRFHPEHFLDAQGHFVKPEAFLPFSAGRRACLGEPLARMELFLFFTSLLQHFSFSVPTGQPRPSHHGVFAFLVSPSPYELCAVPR
Method in brief: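 CYP2D6 enzyme–substrate mix was held with compound for 10 min at room temperature, then NADPH regeneration solution was added and the reaction ran 1 h at room temperature. Luciferin product was detected by luminescence after 20 min with detection reagent.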

[10] = molecular target: Cytochrome P450 2C19 (Homo sapiens) (UniProt P33261); experiment: Cytochrome P450 Family 2 Subfamily C Member 19 (CYP2C19) small molecule antagonists: luciferase reporter qHTS assay (AID 1671197); further: nearly all actives have a fitted effect of over 65% in size; further: potency means the concentration at half of the fitted maximal effect
Sequence of Cytochrome P450 2C19 (Homo sapiens) (P33261 whole entry, looked up): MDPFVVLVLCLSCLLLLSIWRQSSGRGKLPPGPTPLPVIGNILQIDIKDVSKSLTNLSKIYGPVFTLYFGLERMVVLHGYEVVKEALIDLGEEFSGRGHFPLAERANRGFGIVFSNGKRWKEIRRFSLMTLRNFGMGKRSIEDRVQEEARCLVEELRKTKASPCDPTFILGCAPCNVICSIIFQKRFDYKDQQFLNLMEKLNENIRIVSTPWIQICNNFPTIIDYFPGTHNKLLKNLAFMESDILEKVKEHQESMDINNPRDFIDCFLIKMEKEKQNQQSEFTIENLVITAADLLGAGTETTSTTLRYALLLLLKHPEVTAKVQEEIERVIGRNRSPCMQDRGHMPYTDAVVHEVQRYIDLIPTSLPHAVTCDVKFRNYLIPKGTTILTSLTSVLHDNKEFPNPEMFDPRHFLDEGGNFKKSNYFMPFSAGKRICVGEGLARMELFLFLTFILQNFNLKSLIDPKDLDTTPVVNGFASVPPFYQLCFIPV
Method in brief: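 Enzyme-substrate mix with proluciferin substrate (P450-Glo CYP2C19 system) preincubated with compounds 10 min at room temperature; NADPH regeneration solution added, 37C for 1 h; detection reagent stops reaction, luminescence read after 20 min. Ketoconazole positive control.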
On the % scale 0 is the no-effect control and ±100 the full control effect.

Cc1ccc(S(=O)(=O)O)cc1C
inactive: Potency [1] | Potency [2] | Potency [3] | Potency [4] | Potency [5] | max activation [6] -0.712% | Potency [7] | Potency [8] | Potency [9]

C=CC(=O)OCCCC
inactive: Potency [1] | Potency [2] | Potency [3] | Potency [4] | Potency [5] | Potency [9]

CC(C)[N+](C)(CCOC(=O)C1c2ccccc2Oc2ccccc21)C(C)C
active: Potency [9] 100 nM and 195 nM
inactive: Potency [1] | Potency [2] | Potency [3] | Potency [4] | Potency [5] | max activation [6] 0.826% | Potency [7] | Potency [8] | Potency [10]

CC(C)[C@@H]1CC[C@@H](C)CC1=O
inactive: Potency [1] | Potency [2] | Potency [3] | Potency [4] | Potency [5] | max activation [6] -3.74% | Potency [7] | Potency [8] | Potency [9]

CCc1cccc2c3c([nH]c12)C(CC)(CC(=O)O)OCC3 (stereo not given)
inactive: Potency [1] | Potency [2] | Potency [3] | Potency [4] | Potency [5] | max activation [6] 1.85% | Potency [7] | Potency [8]
20 µM (active) and inactive: Potency [9]

CC1(C)C(C=C(Cl)Cl)C1C(=O)OCc1cccc(Oc2ccccc2)c1 (stereo not given)
inactive: Potency [1] | Potency [2] | Potency [3] | Potency [4] | max activation [6] 4.94% | Potency [7] | Potency [8]
active: Potency [5] 24.2 µM | Potency [10] 7.91 µM and 3.17 µM

CCCCCC=O
inactive: Potency [1] | Potency [2] | Potency [3] | Potency [4] | Potency [5] | Potency [9]

CC1=CC(C)(C)Nc2ccccc21
inactive: Potency [1] | Potency [2] | Potency [3] | Potency [4] | Potency [9]
active: Potency [5] 8.41 µM

COc1ccc(C(=O)c2ccccc2O)c(O)c1
inactive: Potency [1] | Potency [2] | Potency [3] | Potency [4]

COc1cc([C@H]2Oc3cc([C@H]4Oc5cc(O)cc(O)c5C(=O)[C@@H]4O)ccc3O[C@@H]2CO)ccc1O
60.9 µM (active) and inactive: Potency [2] | Potency [4] | Potency [5]
inactive: Potency [1] | Potency [3] | max activation [6] -6.88% | Potency [7] | Potency [8] | Potency [10]

c1ccc2c(c1)ccc1ncccc12
active: Potency [5] 60.7 µM and 61.1 µM | Potency [9] 7.91 µM
inactive: Potency [1] | Potency [2] | Potency [3] | Potency [4]

IC(I)I
inactive: Potency [1] | Potency [2] | Potency [3] | Potency [4] | Potency [5] | max activation [6] -1.04% | Potency [8]

CCC(Cc1c(I)cc(I)c(N)c1I)C(=O)O (stereo not given)
active: Potency [5] 52.8 µM
inactive: Potency [1] | Potency [2] | Potency [3] | Potency [4] | max activation [6] -1.5% | Potency [7] | Potency [8] | Potency [9] | Potency [10]

NCCS(=O)(=O)O
inactive: Potency [1] | Potency [3] | Potency [4]
28.4 µM (active) and inactive: Potency [2]

O=C(O)c1cc(=O)[nH]c(=O)[nH]1
active: Potency [9] 6.34 µM
inactive: Potency [1] | Potency [2] | Potency [3] | Potency [4] | Potency [5] | max activation [6] -3.14% | Potency [7] | Potency [8]
40 µM (active) and inactive: Potency [10]

Cc1ccc(C)c(O)c1
inactive: Potency [1] | Potency [2] | Potency [3] | Potency [4] | Potency [5] | Potency [9]

O=[Se](O)O
inactive: Potency [1] | activity change, negative = cytotoxicity [2] 5.77% [at 19 µM] | Potency [3] | Potency [5] | Potency [9]
active: Potency [2] 54.5 µM

COCCOCCOCCO
inactive: Potency [1] | Potency [2] | Potency [3] | Potency [4] | Potency [5] | Potency [9]

O=C(CCCN1CCC(O)(c2ccc(Cl)cc2)CC1)c1ccc(F)cc1
inactive: Potency [3]
61.1 µM (active) and inactive: Potency [2]
54.5 µM (active) and inactive: Potency [1]

CCCCCCCC/C=C\CCCCCCCC(=O)O
71.4 µM (active) and inactive: Potency [10]
inactive: Potency [1] | Potency [2] | Potency [3] | Potency [4] | Potency [5] | max activation [6] -0.693% | Potency [7] | Potency [8] | Potency [9]
